The record followed here is PubChem BioAssay (Tox21).

Values without a mark were called inactive. Records with an inconclusive call do not appear. Activity calls are given as the source filed them. Unless noted, calls come from the whole dose curve; as a rule, active = well fitted curve in the direction sought with a large enough effect in the repeat runs; inconclusive = weak or mixed curves; inactive = no such curve, though single readings can be large; an effect the other way counts as inactive or inconclusive.

For assay [1], the target named is Glucocorticoid receptor (Homo sapiens) (UniProt P04150). The assay is described as follows: qHTS assay to identify small molecule antagonists of the glucocorticoid receptor (GR) signaling pathway (AID 720692; active = well fitted inhibition curve with a large enough effect in the signal ratio in the repeat runs, not every such curve was filed as active; the % refers to the signal ratio; note: % is set by controls: 0 for no effect and ±100 for the full control effect). Summed up:
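Cells plated, rested 4 h at 37 C/5% CO2; compounds in DMSO pin-transferred; dexamethasone added to 5 nM final; 18 h at 37 C; B/G FRET substrate added, 2 h room temperature; fluorescence measured.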

Assay [2] deals with Aryl hydrocarbon receptor (Homo sapiens) (UniProt P35869). The assay is described as follows: qHTS assay to identify small molecule that activate the aryl hydrocarbon receptor (AhR) signaling pathway (AID 743085).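 Note: HG2L7.5c1 human HepG2 liver cells with stably integrated DRE-driven firefly reporter; % is set by controls: 0 for no effect and ±100 for the full control effect; nearly all actives have a fitted effect of over 15% in size.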 The essentials:
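Steps: seed HepG2-AhR-luc cells; allow 5 h at 37C; pin-transfer test compound or vehicle; incubate 24 h at 37C; add viability dye (30 min, 37C) and read fluorescence; add luciferase substrate (30 min, RT) and read luminescence.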

A short description of assay [3]: qHTS assay to identify small molecule agonists of the estrogen related receptor (ERR) signaling pathway from Tox21 library (AID 1224849; calls by dose curve; note: % is set by controls: 0 for no effect and ±100 for the full control effect; nearly all actives have a fitted effect of over 15% in size). Particulars: ERR reporter cell line, ONE-Glo luciferase, 18 h; at 92.4 µM (top of the series) unless noted. Summed up: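 Agonist signal is luciferase luminescence from an ERR reporter cell line treated 18 h at 37 C with DMSO-dissolved compounds, read 30 min after ONE-Glo addition at room temperature.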

For assay [4], the target named is Acetylcholinesterase (Homo sapiens) (UniProt P22303). The assay is described as follows: Acetylcholinesterase (AChE) small molecule antagonists: colormetric cell-based qHTS assay (AID 1347395; calls by dose curve; note: % is set by controls: 0 for no effect and ±100 for the full control effect; nearly all actives have a fitted effect of over 30% in size). Summed up: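 Endogenous AChE of human neuroblastoma SH-SY5Y cells was measured with an Ellman-type DTNB/acetylthiocholine mix. Compound pretreatment lasted 30 min at 37 C; substrate reaction ran 90 min at 37 C.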

The target is the same in assay [5]. The assay is described as follows: Acetylcholinesterase (AChE) small molecule antagonists: enzyme-based qHTS assay (AID 1347397; calls by dose curve; note: % is set by controls: 0 for no effect and ±100 for the full control effect; nearly all actives have a fitted effect of over 55% in size). Particulars: Potency: AChE enzyme activity inhibition; outcome: AChE enzyme activity inhibition. Summed up:
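Absorbance-based detection of thiocholine with DTNB served as the read-out. Recombinant human AChE was exposed to compound for 30 min at RT before a 10 min RT incubation with acetylthiocholine.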

Assay [6] has the same target. Description: Acetylcholinesterase (AChE) small molecule antagonists: fluorescence cell-based qHTS assay (AID 1347398; calls by dose curve; note: % is set by controls: 0 for no effect and ±100 for the full control effect; nearly all actives have a fitted effect of over 50% in size). Particulars: Potency: AChE activity; outcome: AChE activity. Summed up:
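Fluorimetric cell-based assay: intact SH-SY5Y cells, 30 min compound preincubation at 37 C, acetylthiocholine substrate with thiol probe Thiolite Green, 40 min RT development, fluorescence 490/520 nm.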

The target is the same in assay [7]. Description: Acetylcholinesterase (AChE) small molecule antagonists: enzyme-based qHTS assay with human liver microsomes (AID 1347399; calls by dose curve; note: % is set by controls: 0 for no effect and ±100 for the full control effect; nearly all actives have a fitted effect of over 60% in size). Particulars: Potency: qHTS inhibition; outcome: qHTS inhibition. The essentials: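 Recombinant human AChE (50 mU/mL in the enzyme mix) and human liver microsomes (0.25 mg/mL final) were preincubated with compound and NADPH (0.25 mg/mL final) for 30 min at 37 C. Acetylthiocholine/DTNB was then added; thiocholine was read colorimetrically after 10 min at room temperature.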

The nature of assay [8]: qHTS assay to identify small molecule antagonists of the estrogen related receptor (ERR) signaling pathway (AID 1224819; note: potency is the fitted concentration of half-maximal effect; nearly all actives have a fitted effect of over 50% in size). The essentials:
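Compounds dissolved in DMSO were pin-transferred onto ERR cells that had been plated 6 h earlier, and cells were then incubated 18 h at 37 C; signal was luciferase luminescence via One-Glo.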

The nature of assay [9]: qHTS assay to identify small molecule agonists of the estrogen related receptor (ERR) signaling pathway (AID 1224820). Note: % is set by controls: 0 for no effect and ±100 for the full control effect. Summed up:
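Quantitative HTS of the LOPAC library used NTP ERR reporter cells treated 18 h at 37 C. Signal is luminescence after One-Glo addition and a 30 min room-temperature incubation.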

A short description of assay [10]: qHTS assay to identify small molecule antagonists of the estrogen related receptor signaling pathway with the pleiotropic PPARgamma coactivator (PGC) cell viability counter screen (AID 1224822;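 note: potency is the fitted concentration of half-maximal effect; viability read after 17.5 h compound exposure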). The essentials:
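Seed PGC/ERR cells (2,000/well); incubate 6 h at 37 C/5% CO2; pin-transfer compounds in DMSO; incubate 17.5 h at 37 C; add CellTiter-Fluor; after 30 min read fluorescence.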

Assay [11] in a line: qHTS assay to identify small molecule agonists of the estrogen related receptor signaling pathway with the pleiotropic PPARgamma coactivator (PGC) (AID 1224823). Note: % is set by controls: 0 for no effect and ±100 for the full control effect. Summed up: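 Cell-based luciferase assay in the NTP-supplied PGC/ERR line, 2,000 cells/well; 18 h compound exposure at 37 C, luminescence after One-Glo.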
Assay [12] in a line: qHTS assay to test for compound auto fluorescence at 590 nm (red) in HepG2 cells (AID 720674). Note: % is set by controls: 0 for no effect and ±100 for the full control effect. The essentials:
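1 hr compound incubation on HepG2 cells, 37 C, 5% CO2; plate read ex 540 nm / em 590 nm; intensities reported as Rose Bengal sodium equivalents.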

Assay [13] can be described thus: qHTS assay to test for compound auto fluorescence at 535 nm (green) in HepG2 cells (AID 720675). Note: % is set by controls: 0 for no effect and ±100 for the full control effect.
A short description of assay [14]: qHTS assay to test for compound auto fluorescence at 460 nm (blue) in HEK293 cells (AID 720678). Note: % is set by controls: 0 for no effect and ±100 for the full control effect. Summed up:
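Blue read-out at excitation 405 nm and emission 460 nm follows overnight compound exposure of HEK293 cells at 37C in 5% CO2. Activity is given as auto fluorescence equivalency to triamterene.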

A short description of assay [15]: qHTS assay to test for compound auto fluorescence at 590 nm (red) in HEK293 cells (AID 720679). Note: % is set by controls: 0 for no effect and ±100 for the full control effect. The essentials:
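Red channel, Ex/Em 540/590nm; signal expressed as equivalency to Rose Bengal sodium. HEK293, 2,000 cells/well, 10% dialyzed FBS; 23 nL compound pinned after 4-5 hr attachment; overnight 37C/5% CO2 before reading.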

A short description of assay [16]: qHTS assay to test for compound auto fluorescence at 460 nm (blue) in HEK293 cell free culture (AID 720681). Note: % is set by controls: 0 for no effect and ±100 for the full control effect. The essentials: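 Blue fluorescence (Ex 405/Em 460 nm, triamterene-equivalent) was read immediately after pin transfer of compound or DMSO into medium (DMEM, 10% FBS) without cells.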
Assay [17] can be described thus: qHTS assay to test for compound auto fluorescence at 535 nm (green) in HEK293 cell free culture (AID 720682). Note: % is set by controls: 0 for no effect and ±100 for the full control effect. Summed up: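 Steps: dispense DMEM/10% FBS into empty wells; pin in compound or DMSO; measure fluorescence at 485/535 nm. Values are fluorescein equivalents.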
Assay [18] is described as follows: qHTS assay to test for compound auto fluorescence at 590 nm (red) in HEK293 cell free culture (AID 720683). Note: % is set by controls: 0 for no effect and ±100 for the full control effect. The essentials: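 Red-channel autofluorescence of compounds in culture medium (DMEM, 10% FBS), no cells, measured at 540/590 nm. Rose Bengal sodium is the reference fluorophore for equivalence.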
Assay [19] in a line: qHTS assay to test for compound auto fluorescence at 590 nm (red) in HepG2 cell free culture (AID 720684). Note: % is set by controls: 0 for no effect and ±100 for the full control effect. Summed up: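 Plate contents were MEM with 10% FBS plus test compound or DMSO, no cells. Fluorescence was recorded with 540 nm excitation and 590 nm emission.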
The nature of assay [20]: qHTS assay to test for compound auto fluorescence at 460 nm (blue) in HepG2 cell free culture (AID 720685). Note: % is set by controls: 0 for no effect and ±100 for the full control effect. The essentials: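 Compound (23 nL) or DMSO pinned into cell-free MEM with 10% FBS; blue fluorescence read at 405/460 nm excitation/emission, expressed as auto-fluorescence equivalency to triamterene.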
Assay [21] can be described thus: qHTS assay to test for compound auto fluorescence at 535 nm (green) in HepG2 cell free culture (AID 720686). Note: % is set by controls: 0 for no effect and ±100 for the full control effect.
The nature of assay [22]: qHTS assay to test for compound auto fluorescence at 460 nm (blue) in HepG2 cells (AID 720687). Note: % is set by controls: 0 for no effect and ±100 for the full control effect. The essentials:
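Blue-channel autofluorescence (Ex/Em 405/460 nm, triamterene-equivalent) was measured after 1 hr compound exposure at 37 C, 5% CO2. Cells were HepG2, plated overnight at 37 C in MEM plus 10% FBS.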

Assay [23] in a line: qHTS assay to identify small molecule antagonists of the thyroid receptor (TR) signaling pathway (AID 743065). Note: % is set by controls: 0 for no effect and ±100 for the full control effect; nearly all actives have a fitted effect of over 55% in size. Summed up:
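Antagonism measured as loss of luciferase signal in GH3 cells stably carrying a TRE-luciferase reporter, co-treated with compound and T3 (1 nM final) for 23.5 h at 37 C. Viability was read in the same well by CellTiter-Fluor.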

For another assay, the target named is Aromatase (Homo sapiens) (UniProt P11511). The assay is described as follows: qHTS assay to identify aromatase inhibitors (AID 743083). Note: % is set by controls: 0 for no effect and ±100 for the full control effect; nearly all actives have a fitted effect of over 55% in size.
The target of assay [24] is Luciferin 4-monooxygenase (Photinus pyralis) (UniProt P08659). Description: qHTS assay to identify small molecule inhibitors of firefly luciferase (AID 1224835). Note: % is set by controls: 0 for no effect and ±100 for the full control effect; nearly all actives have a fitted effect of over 25% in size. Summed up:
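Inhibition of purified Photinus luciferase is measured by luminescence. Substrate levels (D-luciferin, ATP) sit at their KM values. Each compound is tested in a concentration series.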

A short description of assay [25]: qHTS RealTime-Glo MT Cell Viability Assay in HEK293 cells - 0 hour (AID 1224880). Note: top concentration of the series differs between compounds; % is set by controls: 0 for no effect and ±100 for the full control effect; nearly all actives have a fitted effect of over 45% in size. Summed up:
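Nonlytic bioluminescent viability monitoring. HEK293 at 600 cells/well with reagent; 5 h settle; compound transfer by pintool; plates held at 37 C and read at set time points.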

The nature of assay [26]: qHTS assay to identify small molecule agonists of the sonic hedgehog signaling (Shh) pathway (AID 1259368; calls by dose curve;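 note: NIH/3T3-derived 3T3Gli1-Luc cells carrying a stable Gli1-driven firefly luciferase reporter; % is set by controls: 0 for no effect and ±100 for the full control effect; nearly all actives have a fitted effect of over 15% in size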). The essentials: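 Steps: seed 3T3 Gli1-Luc cells, incubate 4 hr at 37 C, pin-transfer compounds in DMSO alongside a positive control, incubate 24 hr, add luciferase detection reagent, wait 30 min at room temperature, read luminescence.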
Assay [27] is described as follows: qHTS assay to identify small molecule antagonists of the progesterone receptor (PR) signaling pathway - cell viability counter screen (AID 1346798).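 Note: HEK293T PR-UAS-bla cells stimulated with the agonist R5020; % is set by controls: 0 for no effect and ±100 for the full control effect; nearly all actives have a fitted effect of over 50% in size.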 The essentials:
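Same-well multiplex: after 16 hr at 37C with compound and R5020 stimulation, HEK293T cells carrying a UAS-bla reporter received LiveBLAzer substrate (2 hr RT), then CellTiter-Glo (30 min RT) for luminescent viability.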

In assay [28] the target is Thyrotropin-releasing hormone receptor (Homo sapiens) (UniProt P34981). Description: qHTS assay to identify small molecule antagonists of the thyrotropin-releasing hormone receptor (TRHR) signaling pathway (AID 1346877; active = well fitted inhibition curve with a large enough effect in the repeat runs, not every such curve was filed as active; note: % is set by controls: 0 for no effect and ±100 for the full control effect). The essentials:
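Cells (TRHR-HEK293) are plated and kept 18 h at 37 °C/5% CO2. A calcium-sensitive dye is added for 2 h, compound follows for 5 min at room temperature, and TRH is then given at 1 nM final.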

Assay [29] shares this target. The assay is described as follows: qHTS assay to identify small molecule agonists of the thyrotropin-releasing hormone receptor (TRHR) signaling pathway (AID 1346891; calls by dose curve). Summed up: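 Agonist-mode calcium mobilisation screen: TRHR-transfected HEK293 cells cultured overnight (18 h), dye-loaded for 2 h at 37 °C, exposed to compounds, and monitored by fluorescence for 3 min.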

Assay [30] is described as follows: Caspase-3/7 induction in HepG2 cells by small molecules, qHTS assay (AID 1346978). Note: % is set by controls: 0 for no effect and ±100 for the full control effect; nearly all actives have a fitted effect of over 15% in size. Summed up:
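Caspase-3/7 induction was measured by Caspase-Glo 3/7 luminescence (30 min, room temperature) after a 17 hr compound exposure of wild-type HepG2 cells seeded at 2,000 per well and pre-incubated 5 hr.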

Assay [31] is described as follows: Caspase-3/7 induction in CHO-K1 cells by small molecules, qHTS assay (AID 1346980). The essentials: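 Luminescent Caspase-Glo 3/7 read (30min, room temperature) quantified apoptosis induction. Cells were wild-type CHO-K1, treated with compound for 17hr at 37 C and 5% CO2.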

Sequence of Acetylcholinesterase (Homo sapiens) (P22303 whole entry, looked up): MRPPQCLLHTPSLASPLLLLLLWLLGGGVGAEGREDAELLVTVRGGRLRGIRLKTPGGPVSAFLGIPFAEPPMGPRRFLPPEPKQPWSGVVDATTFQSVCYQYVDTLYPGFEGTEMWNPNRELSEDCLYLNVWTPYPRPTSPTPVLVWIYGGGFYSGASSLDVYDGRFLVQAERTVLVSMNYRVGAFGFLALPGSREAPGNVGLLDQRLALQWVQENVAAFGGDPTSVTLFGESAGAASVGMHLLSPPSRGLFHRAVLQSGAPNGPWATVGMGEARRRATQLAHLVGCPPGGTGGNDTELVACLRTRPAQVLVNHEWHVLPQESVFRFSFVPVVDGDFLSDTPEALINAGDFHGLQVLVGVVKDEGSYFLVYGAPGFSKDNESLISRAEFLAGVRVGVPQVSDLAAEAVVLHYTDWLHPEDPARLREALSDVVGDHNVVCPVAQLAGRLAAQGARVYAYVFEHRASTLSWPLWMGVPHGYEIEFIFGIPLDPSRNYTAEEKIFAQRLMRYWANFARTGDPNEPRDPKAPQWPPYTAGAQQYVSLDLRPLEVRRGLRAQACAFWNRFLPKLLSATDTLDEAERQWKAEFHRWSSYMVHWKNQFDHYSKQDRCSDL
Sequence of Thyrotropin-releasing hormone receptor (Homo sapiens) (P34981 whole entry, looked up): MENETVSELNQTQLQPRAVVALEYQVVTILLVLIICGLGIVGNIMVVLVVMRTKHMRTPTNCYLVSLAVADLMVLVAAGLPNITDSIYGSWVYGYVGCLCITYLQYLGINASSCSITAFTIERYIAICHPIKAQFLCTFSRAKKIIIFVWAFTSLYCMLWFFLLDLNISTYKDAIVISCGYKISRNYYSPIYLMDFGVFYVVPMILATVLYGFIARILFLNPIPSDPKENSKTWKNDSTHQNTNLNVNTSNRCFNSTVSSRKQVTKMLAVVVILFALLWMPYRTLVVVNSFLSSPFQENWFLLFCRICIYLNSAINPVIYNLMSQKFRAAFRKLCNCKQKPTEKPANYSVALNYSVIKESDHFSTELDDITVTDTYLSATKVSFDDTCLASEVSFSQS
Sequence of Aryl hydrocarbon receptor (Homo sapiens) (P35869 whole entry, looked up): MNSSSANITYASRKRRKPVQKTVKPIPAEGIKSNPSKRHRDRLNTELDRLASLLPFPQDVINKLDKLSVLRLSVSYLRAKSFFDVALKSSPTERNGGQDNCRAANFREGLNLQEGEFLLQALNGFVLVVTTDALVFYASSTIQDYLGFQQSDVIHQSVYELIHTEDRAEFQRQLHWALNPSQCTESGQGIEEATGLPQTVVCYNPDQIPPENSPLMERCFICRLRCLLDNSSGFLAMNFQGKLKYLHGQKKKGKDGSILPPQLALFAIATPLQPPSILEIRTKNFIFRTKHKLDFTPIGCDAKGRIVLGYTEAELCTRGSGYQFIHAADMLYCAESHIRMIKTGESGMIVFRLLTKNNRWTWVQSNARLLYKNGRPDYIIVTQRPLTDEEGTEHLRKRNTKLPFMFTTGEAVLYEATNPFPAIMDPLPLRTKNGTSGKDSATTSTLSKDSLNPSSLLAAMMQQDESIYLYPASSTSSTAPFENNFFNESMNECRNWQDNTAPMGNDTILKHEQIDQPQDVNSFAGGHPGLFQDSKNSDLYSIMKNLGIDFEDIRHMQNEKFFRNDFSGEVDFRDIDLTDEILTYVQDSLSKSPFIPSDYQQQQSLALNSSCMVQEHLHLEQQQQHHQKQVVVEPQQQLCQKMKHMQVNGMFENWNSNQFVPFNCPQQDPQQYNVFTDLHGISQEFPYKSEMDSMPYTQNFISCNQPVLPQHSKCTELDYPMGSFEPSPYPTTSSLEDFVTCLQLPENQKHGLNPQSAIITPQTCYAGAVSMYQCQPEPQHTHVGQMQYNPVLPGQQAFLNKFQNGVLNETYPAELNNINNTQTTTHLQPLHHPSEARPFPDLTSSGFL
Sequence of Glucocorticoid receptor (Homo sapiens) (P04150 whole entry, looked up): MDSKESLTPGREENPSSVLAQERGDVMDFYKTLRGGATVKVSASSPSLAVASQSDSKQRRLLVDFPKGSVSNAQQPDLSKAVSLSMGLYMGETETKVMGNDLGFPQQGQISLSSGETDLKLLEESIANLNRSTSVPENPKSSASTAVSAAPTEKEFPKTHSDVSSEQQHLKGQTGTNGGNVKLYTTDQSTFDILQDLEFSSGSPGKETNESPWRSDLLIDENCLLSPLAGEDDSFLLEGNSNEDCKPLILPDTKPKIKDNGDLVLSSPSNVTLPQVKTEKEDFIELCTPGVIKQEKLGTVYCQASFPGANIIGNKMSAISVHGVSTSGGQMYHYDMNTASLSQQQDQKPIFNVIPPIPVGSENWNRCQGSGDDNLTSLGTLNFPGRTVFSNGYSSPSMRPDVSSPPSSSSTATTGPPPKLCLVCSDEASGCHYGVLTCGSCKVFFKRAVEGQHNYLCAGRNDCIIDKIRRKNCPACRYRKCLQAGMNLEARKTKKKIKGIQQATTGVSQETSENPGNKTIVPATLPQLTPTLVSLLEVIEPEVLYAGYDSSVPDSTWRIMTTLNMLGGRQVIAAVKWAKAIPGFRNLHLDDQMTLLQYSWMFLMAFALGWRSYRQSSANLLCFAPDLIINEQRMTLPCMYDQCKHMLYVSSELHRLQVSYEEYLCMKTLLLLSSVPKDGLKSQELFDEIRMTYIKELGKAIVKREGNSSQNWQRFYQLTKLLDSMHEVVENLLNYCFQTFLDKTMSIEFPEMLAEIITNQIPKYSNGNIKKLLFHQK
Sequence of Aromatase (Homo sapiens) (P11511 whole entry, looked up): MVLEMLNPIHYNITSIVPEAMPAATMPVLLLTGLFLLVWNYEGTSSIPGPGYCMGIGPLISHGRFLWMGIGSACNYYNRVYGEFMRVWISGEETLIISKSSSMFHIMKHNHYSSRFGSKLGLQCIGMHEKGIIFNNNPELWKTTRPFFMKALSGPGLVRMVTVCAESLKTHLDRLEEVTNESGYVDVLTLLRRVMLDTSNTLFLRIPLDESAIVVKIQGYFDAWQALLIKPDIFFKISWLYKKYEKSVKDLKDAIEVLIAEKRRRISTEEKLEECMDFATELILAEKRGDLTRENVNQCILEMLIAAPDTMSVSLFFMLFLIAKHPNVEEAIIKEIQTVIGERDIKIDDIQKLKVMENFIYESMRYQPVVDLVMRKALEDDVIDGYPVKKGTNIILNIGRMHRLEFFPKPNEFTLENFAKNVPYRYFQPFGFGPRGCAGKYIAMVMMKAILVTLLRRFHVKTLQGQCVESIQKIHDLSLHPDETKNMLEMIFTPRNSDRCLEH
Sequence of Luciferin 4-monooxygenase (Photinus pyralis) (P08659 whole entry, looked up): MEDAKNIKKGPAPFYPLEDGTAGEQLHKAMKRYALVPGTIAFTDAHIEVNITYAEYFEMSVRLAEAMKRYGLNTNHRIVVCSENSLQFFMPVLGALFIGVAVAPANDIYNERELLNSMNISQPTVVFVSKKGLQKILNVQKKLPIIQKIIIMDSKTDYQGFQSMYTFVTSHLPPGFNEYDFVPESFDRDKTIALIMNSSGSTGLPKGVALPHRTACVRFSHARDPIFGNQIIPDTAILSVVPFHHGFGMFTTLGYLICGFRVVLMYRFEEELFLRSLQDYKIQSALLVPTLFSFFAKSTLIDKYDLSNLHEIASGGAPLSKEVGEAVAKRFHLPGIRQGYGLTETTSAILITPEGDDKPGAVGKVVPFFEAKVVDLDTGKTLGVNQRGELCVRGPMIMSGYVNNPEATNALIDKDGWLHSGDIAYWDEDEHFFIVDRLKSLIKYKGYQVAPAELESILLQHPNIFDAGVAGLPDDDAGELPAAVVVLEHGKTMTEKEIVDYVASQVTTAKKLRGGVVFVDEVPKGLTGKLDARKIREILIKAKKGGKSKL

For the compound `CNc1ccccc1`, the Potency entry in [1], in [2], in [4], in [5], in assay [6] and in [7] was “inactive” each time. The activity change, positive = activation in assay [3] was -1.42%.

`CC(=O)c1c(O)c(C)c(O)c(Cc2c(O)c3c(c(C(=O)/C=C/c4ccccc4)c2O)OC(C)(C)C=C3)c1O`: the results for the Potency in assay [8] and in [10] were 10.6 µM (active) and 3.48 µM (active), respectively. In addition, the Potency entry in assay [9] and in [11] was “inactive” each time.

As to `O=[N+]([O-])c1ccccc1Cl`, the compound was called inactive in assay [12], in assay [15], in assay [18], in [19], in [25] and in assay [26]. The compound was classed as inactive in assay [28], in assay [29] and in assay [31]. Moreover, the Potency entry in assay [13], in [14], in assay [16], in [17], in assay [20] and in [21] was “inactive” each time. In addition, the Potency result (in assay [22]; in assay [23]; in the assay with Aromatase (Homo sapiens); in [2]; in [24]; in [27]) was “inactive” each time. Also, the Potency result in assay [30] is “inactive”.
